According to PubChem BioAssay (NCATS):
Results filed as inconclusive are left out. A call without a number means that no potency is given here. The source made the active and inactive calls. The call rests on the fitted dose curve; in most records, active means well fitted inhibition curve with a large enough effect; inconclusive means small, poorly fitted or top-dose-only effect; inactive means flat fitted curve, though single readings scatter.

Tests used:
Test in all cases: qHTS profiling for inhibitors of Plasmodium falciparum proliferation (AID 504749); further: nearly all actives have a fitted effect of over 60% in size
Conditions in all cases: P. falciparum in erythrocytes, SYBR Green DNA, 72 h; series mostly up to 28.7 µM
CP305 = tested on: CP305
Procedure, shortened: (§1)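 Infected RBCs, 0.3% parasitemia/2.5% Hct final; cpd 72 h, 37 C, 5% CO2; lysis buffer with saponin/triton/SYBR Green I, o/n RT dark; FI 485/535; norm. to artemisinin (0.29 uM) and DMSO.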

CP315 = tested on: CP315
Procedure, shortened: as §1

CP325 = tested on: CP325
Procedure, shortened: as §1

CP329 = tested on: CP329
Procedure, shortened: as §1

CP335 = tested on: CP335
Procedure, shortened: as §1

DFO2036 = tested on: DFO2036
Procedure, shortened: as §1

DIV14 = tested on: DIV14
Procedure, shortened: as §1

DIV17 = tested on: DIV17
Procedure, shortened: as §1

DIV30 = tested on: DIV30
Procedure, shortened: as §1

Dd2 = tested on: Dd2
Procedure, shortened: as §1
Potency means the concentration at half of the fitted maximal effect.

| Structure (SMILES) | Potency (CP305) | Potency (CP315) | Potency (CP325) | Potency (CP329) | Potency (CP335) | Potency (DFO2036) | Potency (DIV14) | Potency (DIV17) | Potency (DIV30) | Potency (Dd2) |
| --- | --- | --- | --- | --- | --- | --- | --- | --- | --- | --- |
| CC(=O)Nc1ccc(OC(C)=O)cc1 | inactive | inactive | inactive | inactive | inactive | inactive | inactive | inactive | inactive | inactive |
| Nc1nc(=O)n([C@@H]2CS[C@H](CO)O2)cc1F | inactive | inactive | inactive | inactive | inactive | inactive | inactive | inactive | inactive | inactive |
| Nc1ncnc2c1ncn2CCOCP(=O)(O)O | inactive | inactive | inactive | inactive | inactive | inactive | inactive | inactive | inactive | inactive |
| CCCCCCCCCCCCCCCCCCCCCC(=O)Nc1ccn([C@@H]2O[C@H](CO)[C@@H](O)[C@@H]2O)c(=O)n1 | inactive | inactive | inactive | inactive | inactive | inactive | inactive | inactive | inactive | inactive |
| CC(=O)N[C@@H]1C(O[C@H]2O[C@H](C(=O)O)C(O)[C@H](O)[C@H]2O)[C@H](O)[C@@H](CO)O[C@H]1O[C@@H]1C(C(=O)O)O[C@@H](O[C@H]2[C@H](O)[C@@H](CO)OC(O)[C@@H]2NC(C)=O)[C@H](O)[C@H]1O (stereo not given in full) | inactive | inactive | inactive | inactive | inactive | inactive | inactive | inactive | inactive | inactive |
| O=C(O)[C@H]1CN(C/C=C/P(=O)(O)O)CCN1 | inactive | inactive | inactive | inactive | inactive | inactive | inactive | inactive | inactive | inactive |
| Cc1ncc(C[n+]2csc(CCOP(=O)(O)O)c2C)c(N)n1 | inactive | inactive | inactive | inactive | inactive | inactive | inactive | inactive | inactive | inactive |
| NC(=S)NS(=O)(=O)c1ccc(N)cc1 | inactive | inactive | inactive | inactive | inactive | inactive | inactive | inactive | inactive | inactive |
| CC12CCC(C1)C(C)(C)C2=O (stereo not given) | inactive | inactive | inactive | inactive | inactive | inactive | inactive | inactive | inactive | inactive |
| CCOC(=S)SSC(=S)OCC | inactive | inactive | inactive | inactive | inactive | inactive | inactive | inactive | inactive | inactive |
| C[C@H](CCC(=O)O)[C@H]1CC[C@H]2[C@@H]3CC[C@@H]4C[C@H](O)CC[C@]4(C)[C@H]3C[C@H](O)[C@]12C | inactive | inactive | inactive | inactive | inactive | inactive | inactive | inactive | inactive | inactive |
| O=C1NCCN1c1ncc([N+](=O)[O-])s1 | inactive | inactive | inactive | inactive | inactive | inactive | inactive | inactive | inactive | inactive |
| CC(=O)Nc1ccc(OC(=O)c2ccccc2O)cc1 | inactive | inactive | inactive | inactive | inactive | inactive | inactive | inactive | inactive | inactive |
| CC(C)(C)c1ccc2c(S(=O)(=O)O)c(C(C)(C)C)ccc2c1 | inactive | inactive | inactive | inactive | inactive | inactive | inactive | inactive | inactive | inactive |
| ClC(Cl)Cl | inactive | inactive | inactive | inactive | inactive | inactive | inactive | inactive | inactive | inactive |
| O=C(O)c1ccc(OCCn2ccnc2)cc1 | inactive | inactive | inactive | inactive | inactive | inactive | inactive | inactive | inactive | inactive |
| O=C(O)COc1ccc(CCNS(=O)(=O)c2ccccc2)s1 | inactive | inactive | inactive | inactive | inactive | inactive | inactive | inactive | inactive | inactive |
| O=C(O)/C=C/c1ccccc1 | inactive | inactive | inactive | inactive | inactive | inactive | inactive | inactive | inactive | inactive |
| CC(=O)Oc1cc(C(F)(F)F)ccc1C(=O)O | inactive | inactive | inactive | inactive | inactive | inactive | inactive | inactive | inactive | inactive |
| CCC(Cc1c(I)cc(I)c(O)c1I)C(=O)O (stereo not given) | inactive | inactive | inactive | inactive | inactive | inactive | inactive | inactive | inactive | inactive |

| Structure (SMILES) | Potency (CP305) | Potency (CP315) | Potency (CP325) | Potency (CP329) | Potency (CP335) | Potency (DFO2036) | Potency (DIV14) | Potency (DIV17) | Potency (DIV30) | Potency (Dd2) |
| --- | --- | --- | --- | --- | --- | --- | --- | --- | --- | --- |
| Cc1ncc(COP(=O)(O)O)c(CN)c1O | inactive | inactive | inactive | inactive | inactive | inactive | inactive | inactive | inactive | inactive |
| CNC(=O)C[C@@H](N)C(=O)N[C@@H](C(=O)N[C@@H]1C(=O)N2[C@@H]1SC(C)(C)[C@@H]2C(=O)O)c1ccc(O)cc1 | inactive | inactive | inactive | inactive | inactive | inactive | inactive | inactive | inactive | inactive |
| CC1=C(/C=C/C(C)=C/C=C/C(C)=C/C(=O)Oc2c(C)c(C)c3c(c2C)CC[C@@](C)(CCC[C@H](C)CCC[C@H](C)CCCC(C)C)O3)C(C)(C)CCC1 | inactive | inactive | inactive | inactive | inactive | inactive | inactive | inactive | inactive | inactive |
| COC(=O)C(CN)c1c[nH]c2ccc(OC)cc12 (stereo not given) | inactive | inactive | inactive | inactive | inactive | inactive | inactive | inactive | inactive | inactive |
| [O]=[Bi][O]C(=O)[O][Bi]=[O] | inactive | inactive | inactive | inactive | inactive | inactive | inactive | inactive | inactive | inactive |
| O=c1[nH]c(=O)n([C@H]2C[C@H](O)[C@@H](CO)O2)cc1/C=C/Br | inactive | inactive | inactive | inactive | inactive | inactive | inactive | inactive | inactive | inactive |
| Cc1ncc(C[n+]2csc(CCOP(=O)(O)OP(=O)(O)O)c2C)c(N)n1 | inactive | inactive | inactive | inactive | inactive | inactive | inactive | inactive | inactive | inactive |
| CC(C)CCC[C@@H](C)[C@H]1CC[C@H]2[C@@H]3CC[C@@H]4C[C@H](O)CC[C@]4(C)[C@H]3CC[C@]12C | inactive | inactive | inactive | inactive | inactive | inactive | inactive | inactive | inactive | inactive |
| OC/C=C/c1ccccc1 | inactive | inactive | inactive | inactive | inactive | inactive | inactive | inactive | inactive | inactive |
| C=CCCCCCCCCC(=O)OC | inactive | inactive | inactive | inactive | inactive | inactive | inactive | inactive | inactive | inactive |
| COc1ccc(-c2noc(CC(=O)O)c2-c2ccc(OC)cc2)cc1 | inactive | inactive | inactive | inactive | inactive | inactive | inactive | inactive | inactive | inactive |
| c1ccc2c(c1)Sc1ccccc1N2CCN1CCCC1 | 15.1 µM (active) | 12 µM (active) | 15.1 µM (active) | 15.1 µM (active) | 9.53 µM (active) | 10 µM (active) | 6.01 µM (active) | 6.75 µM (active) | 12 µM (active) | 5.62 µM (active) |
| CCCCCCCCCCCC(=O)N(CCO)CCO | inactive | inactive | inactive | inactive | inactive | inactive | inactive | inactive | inactive | inactive |
| O=C(O)CCC/C=C\C[C@@H]1[C@@H](/C=C/[C@@H](O)COc2cccc(C(F)(F)F)c2)[C@H](O)C[C@@H]1O | inactive | inactive | inactive | inactive | inactive | inactive | inactive | inactive | inactive | inactive |
| CC(C)CCCC(C)NC(C)C (stereo not given) | inactive | inactive | inactive | inactive | inactive | inactive | inactive | inactive | inactive | inactive |
| CC(CNC(=O)c1cccnc1)NC(=O)c1cccnc1 (stereo not given) | inactive | inactive | inactive | inactive | inactive | inactive | inactive | inactive | inactive | inactive |
| Nc1ncnc2c1ncn2[C@H]1CC[C@@H](CO)O1 | inactive | inactive | inactive | inactive | inactive | inactive | inactive | inactive | inactive | inactive |
| Oc1cc(O)cc(O)c1 | inactive | inactive | inactive | inactive | inactive | inactive | inactive | inactive | inactive | inactive |
| CC1=CC(=C(c2ccc(N)cc2)c2ccc(N)cc2)C=CC1=N | 4.26 µM (active) | 4.78 µM (active) | 6.01 µM (active) | 4.78 µM (active) | 2.13 µM (active) | 2.82 µM (active) | 1.07 µM (active) | 1.35 µM (active) | 5.36 µM (active) | 2.82 µM (active) |
| NC(=O)[C@@H]1CCCN1C(=O)[C@H](Cc1cnc[nH]1)NC(=O)[C@@H]1CCC(=O)N1 | inactive | inactive | inactive | inactive | inactive | inactive | inactive | inactive | inactive | inactive |
